Results from PubChem BioAssay AID1159580 (chemical genetic matrix, 2015).
Hit rate of the full screen: of about 5,500 compounds, about 2,000 (36%) were called active. Inconclusive results (about 18%) are left out. Cut-off read from the data, not from the text of the source: active = normalized growth mostly below about 0.91 (no sharp cut-off); inconclusive = no clear call, values can overlap the other calls; inactive = mostly above about 0.92. The list shows a part of the results.

Assay: chemical genetic growth profiling, strain panel (AID 1159580);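 note: tested at 20 µM; growth read once vehicle control cultures reached saturation at 30 °C; 1 = growth at the plate median or of vehicle wells; lower values mean less growth of the strain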
Settings: S. cerevisiae deletion strains, growth OD

Measured: normalized growth

CN(C)C1C(=O)C(C(N)=O)=C(O)C2(O)C(=O)C3=C(O)c4c(O)ccc(Cl)c4C(O)C3CC12 (centres undefined)
inactive: locus YAL040C, strain CLN3, active compounds read low 1 | locus YCL061C, strain MRC1 (second series), active compounds read low 1 | locus YDR150W, strain NUM1, active compounds read low 0.997 | locus YDR363W, strain ESC2, active compounds read low 1 | locus YER002W, strain NOP16, active compounds read low 1 | locus YGR078C, strain PAC10, active compounds read low 0.989 | locus YJR075W, strain HOC1, active compounds read low 0.999 | locus YMR307W, strain GAS1, active compounds read low 0.978 | locus YNL175C, strain NOP13, active compounds read low 1.02 | locus YNL197C, strain WHI3, active compounds read low 0.979 | locus YNL224C, strain SQS1, active compounds read low 0.996 | locus YNL322C, strain KRE1, active compounds read low 0.995 | locus YOR083W, strain WHI5 (second series), active compounds read low 0.995 | locus YPL241C, strain CIN2, active compounds read low 1.01
